Bioassay records deposited in PubChem BioAssay by Broad Institute.
An excerpt weighted towards active compounds, which were near 0.53% of everything screened.
TcdB inh: blocks C. difficile toxin B glycohydrolase activity | TcdB glycohydrolase enzymatic assay, plate reader | inhibition, % at 9.99 µM | 0.24% of 350,000 active; in the data active means inhibition above about 10%
Mtb BioA inh: BioA (M. tuberculosis) enzyme inhibition. AID 602481. purified M. tuberculosis BioA enzyme, plate reader. inhibition, % at 9.99 µM. 0.096% of 360,000 active; in the data active means inhibition above about 40%; inconclusive means no clear call, values can overlap the other calls
PrP UTR inh: suppresses PrP 5' UTR mRNA reporter expression; cell-based PrP 5' UTR mRNA reporter, plate reader; inhibition, % (test concentration not listed); 0.35% of 340,000 active; AID 488862; in the data active means inhibition above about 52%
Y pestis TopoI: Y. pestis Topo-I inhibition via cleavage products; 0.064% of 360,000 active; Y. pestis Topo-I cleavage product accumulation, plate reader; activity, % at 10 µM; in the data active means activity above about 50%, passing the limit was not always enough; inconclusive means no clear call, values can overlap the other calls
PrP UTR cherry: prion 5' UTR mRNA inhibition, cherry-pick retest; inhibition, % at 2.5 µM; shares compounds with PrP UTR inh; 48% of 1,100 active; cell-based prion protein 5' UTR reporter, plate reader; in the data active means inhibition above about 54%; inconclusive means no clear call, values can overlap the other calls
Large screens that a line does not name were inactive (follow-up assays come after a bar, where shown).

c1ccc(-c2ccc(-c3nc(-c4ccccn4)no3)cc2)cc1	PrP UTR inh 89 | PrP UTR cherry 91
COc1cccc(NC(=O)N2C[C@H](O)COC[C@H]3O[C@@H](CC(=O)NC4Cc5ccccc5C4)CC[C@@H]32)c1	none (no result: PrP UTR inh, Y pestis TopoI)
NC(=O)c1ccc(NCCc2ccccc2)c([N+](=O)[O-])c1	none
COc1ccc(/C=N\NC(=O)C2C(=O)NCC2c2ccccc2)cc1O (configuration not stated)	PrP UTR inh 71 (no result: TcdB inh) | PrP UTR cherry inactive
C[C@@H]1CN([C@H](C)CO)C(=O)c2cc(/C=C/c3ccccc3)cnc2O[C@H]1CN(C)Cc1ccncc1	none (no result: PrP UTR inh, Y pestis TopoI)
O=C(Nc1ccc(F)cc1)c1ccc(C(=O)N2CCOCC2)cc1	none
CCc1ccc(C(=O)Nc2nc3ccccc3[nH]2)cc1	PrP UTR inh 62.7 | PrP UTR cherry inconclusive
COc1cc(OC)cc(C(=O)N2CCN(Cc3ccccc3Br)CC2)c1	PrP UTR inh 85 (no result: Mtb BioA inh) | PrP UTR cherry inactive
CCNC(=O)C[C@@H]1CC[C@@H]2[C@@H](COc3ccc(NC(=O)Nc4ccccc4Cl)cc3C(=O)N2C)O1	none (no result: PrP UTR inh, Y pestis TopoI)
O=C1C=C(Nc2cccc3cccnc23)c2ccccc2C1=O	PrP UTR inh 64 | PrP UTR cherry inactive
O=C(COc1cc(Cl)c(Cl)cc1Cl)NCCN1CCOCC1	PrP UTR inh 55 (no result: TcdB inh) | PrP UTR cherry inactive
CCc1ccc(/C=C2\SC(=S)N(CCCC(=O)Nc3ccccn3)C2=O)cc1	PrP UTR inh 57 (no result: TcdB inh, Mtb BioA inh) | PrP UTR cherry 55
CCC1=C(OC(=O)N(CC)CC)N2C(=O)OC(=NCc3ccccc3)[C@]2(C)[C@H]2C1=CC[C@H]1C(=O)N(c3ccccc3)C(=O)[C@H]12	none
Cc1noc(C)c1NC(=O)Nc1cccc2c1O[C@H](CN(C)Cc1ccc(C(F)(F)F)cc1)[C@H](C)CN([C@@H](C)CO)C2=O	none (no result: PrP UTR inh, Y pestis TopoI)
COc1ccc(NC(=O)c2ccc(N(C)S(C)(=O)=O)cc2)cc1OC	none
COc1ccccc1CN1C[C@@H](C)[C@H](OC)CN(C)C(=O)c2ccc(NC(C)=O)cc2OC[C@H]1C	none (no result: PrP UTR inh, Y pestis TopoI)
O=C(NC1CCCC1)N[C@@H]1CC[C@@H](CC(=O)N2CCOCC2)O[C@H]1CO	none (no result: PrP UTR inh, Y pestis TopoI)
COc1cc2cc(c1Cl)N(C)C(=O)CC(OC(=O)C(C)N(C)C(C)=O)C1(C)OC1C(C)C1CC(O)(NC(=O)O1)C(OC)C=CC=C(C)C2 (configuration not stated)	PrP UTR inh 53 (no result: Mtb BioA inh) | PrP UTR cherry 92
CC(=O)Nc1ccc(CN2CCCC(CCC(=O)NCc3ccccc3F)C2)cc1 (configuration not stated)	PrP UTR inh 80 | PrP UTR cherry inactive
Cc1ccc(C(=O)O/N=C(\N)c2ccccn2)c(Cl)c1	PrP UTR inh 81 | PrP UTR cherry 94
Cn1cc(/C=N\NC(=O)C2COc3ccccc3O2)c2ccccc21 (configuration not stated)	none (no result: Mtb BioA inh, PrP UTR inh, Y pestis TopoI)
CCOC(=O)OC(C)OC(=O)[C@@H]1N2C(=O)[C@@H](NC(=O)[C@H](N)c3ccccc3)[C@H]2SC1(C)C (some centres not stated)	PrP UTR inh 54 | PrP UTR cherry inactive
COCC(=O)Nc1ccc2c(c1)OC[C@@H](C)N(C(=O)Cc1ccccn1)C[C@@H](C)[C@@H](OC)CN(C)C2=O	none (no result: PrP UTR inh, Y pestis TopoI)
Cc1ccc(NC(=O)c2cc3ccccc3oc2=N)cc1	PrP UTR inh 67 | PrP UTR cherry inactive
C[C@H](CO)N1C[C@H](C)[C@@H](CN(C)C(=O)CN(C)C)Oc2ncc(-c3ccccc3F)cc2C1=O	none (no result: PrP UTR inh, Y pestis TopoI)
C[C@@H]1CCCCO[C@@H](CN(C)CC2CCCCC2)[C@@H](C)CN([C@H](C)CO)C(=O)c2cc(NS(=O)(=O)c3cn(C)cn3)ccc2O1	none (no result: PrP UTR inh, Y pestis TopoI)
O=C(C[C@@H]1CC[C@@H]2[C@H](COC[C@H](O)CN2C(=O)Nc2cc(Cl)cc(Cl)c2)O1)NCC1CCCCC1	none (no result: PrP UTR inh, Y pestis TopoI)
COc1ccc2nc(NCCNC(=S)NCCCN3CCOCC3)c(C#N)cc2c1	PrP UTR inh 78 (no result: Mtb BioA inh) | PrP UTR cherry inconclusive
CC(=O)OC1CC(OC2C(O)CC(OC3C(O)CC(OC4CCC5(C)C(CCC6C5CCC5(C)C(C7=CC(=O)OC7)C(O)CC65O)C4)OC3C)OC2C)OC(C)C1OC1OC(CO)C(O)C(O)C1O (configuration not stated)	PrP UTR inh 94.4 (no result: Mtb BioA inh) | PrP UTR cherry 67.6
C[C@H]1O[C@@H](OC2CC[C@]3(C=O)[C@H]4CC[C@]5(C)[C@@H](C6=CC(=O)OC6)CC[C@]5(O)[C@@H]4CC[C@]3(O)C2)CC2OC(C)(C)OC21 (some centres not stated)	PrP UTR inh 84.1 (no result: Mtb BioA inh) | PrP UTR cherry 85.0
Cc1ccc(C(=O)NCCc2ccccc2)cc1	PrP UTR inh 59 (no result: TcdB inh) | PrP UTR cherry 64
CNC[C@@H]1Oc2ccc(NS(=O)(=O)c3ccc(OC)cc3)cc2CC(=O)N([C@@H](C)CO)C[C@@H]1C	none (no result: PrP UTR inh, Y pestis TopoI)
CCC(=O)N(C)C[C@@H]1Oc2cc(C#CC(C)(C)O)ccc2S(=O)(=O)N([C@H](C)CO)C[C@H]1C	none (no result: PrP UTR inh, Y pestis TopoI)
Cn1cc(C[C@@H](N)C(=O)O)c2ccccc21	none (no result: Mtb BioA inh, PrP UTR inh, Y pestis TopoI)
CCOc1ncccc1C(=O)N1CCN(c2cccc(C)c2C)CC1	PrP UTR inh 70 (no result: Mtb BioA inh) | PrP UTR cherry 86
CN(C)CC(=O)N[C@H]1CC[C@H](CCNC(=O)C2CC2)O[C@H]1CO	none (no result: Mtb BioA inh, PrP UTR inh, Y pestis TopoI)
OCCCNc1cc(-c2ccnc(Nc3cccc(Cl)c3)n2)ccn1	PrP UTR inh 82 | PrP UTR cherry 84
CCN(CC)c1ccc(C2NC(=O)c3ccccc3N2)cc1 (configuration not stated)	PrP UTR inh 60 (no result: Mtb BioA inh) | PrP UTR cherry inactive
COc1ccc(N=CC2=C(O)c3ccccc3C2=O)c(OC)c1	PrP UTR inh 69.0 (no result: TcdB inh) | PrP UTR cherry 64.2
O=C(NC(=O)c1ccccc1)Nc1ccccn1	PrP UTR inh 75 | PrP UTR cherry 76
c1ccc(-c2nc(-c3ccccn3)no2)cc1	none (no result: TcdB inh)
C[C@@H]1CN([C@H](C)CO)C(=O)c2cc(NC(=O)Nc3ccc4c(c3)OCO4)ccc2O[C@@H]1CN(C)C(=O)Nc1ccccc1	none (no result: TcdB inh, PrP UTR inh, Y pestis TopoI)
C[C@]12CC[C@H]3[C@@H](CCC4=CC(=O)CC[C@@]43C)[C@@H]1CC[C@@H]2C(=O)CO	PrP UTR inh 76.1 | PrP UTR cherry inactive
COc1ccc(-c2ccc3n(c2=O)C[C@H]2N[C@@H]3[C@@H](C(=O)N3CCCCC3)[C@@H]2CO)cc1	none (no result: Mtb BioA inh, PrP UTR inh, Y pestis TopoI)
CCCN1[C@@H]2c3ccc(/C=C/c4ccccc4)c(=O)n3C[C@@H]2[C@@H](CO)[C@@H]1C(=O)N1CCOCC1	none (no result: PrP UTR inh, Y pestis TopoI)
CC(C)(C)C(=O)Nc1cccc(-c2nnc(-c3cccc(NC(=O)C(C)(C)C)c3)o2)c1	PrP UTR inh 59 (no result: TcdB inh) | PrP UTR cherry inactive
CCNC(=O)C[C@H]1CC[C@@H]2[C@@H](COc3ccc(NC(=O)Nc4ccc(F)cc4)cc3C(=O)N2C)O1	none (no result: PrP UTR inh, Y pestis TopoI)
O=C(NC(=S)N1CCOCC1)C12CC3CCC(CC(C3)C1)C2	none (no result: TcdB inh, Mtb BioA inh)
CCN(CC)CCNC(=O)c1c(O)c2cc(OC)c(OC)cc2[nH]c1=O	PrP UTR inh 72 (no result: TcdB inh) | PrP UTR cherry inactive
COc1cccc(NC(=O)CSc2nnc(-c3cc(C)n(-c4ccccc4)c3C)o2)c1	PrP UTR inh 57 (no result: TcdB inh) | PrP UTR cherry inactive
CCC1=C2CC[C@H]3C(=O)N(c4ccccc4)C(=O)[C@H]3[C@H]2[C@@]2(C)C(=NCc3ccccc3)OC(=O)N2C1=O	PrP UTR inh 76 | PrP UTR cherry inactive
